Experimental data from PubChem BioAssay (NCI).
Several values for one entry are separate records, joined by “and”; a condition that tells them apart may be missing. Identical values can stand only once. This is part of a sample that, as a whole, favours compounds with a hit. Of some 83,000 tested, about 20% had one in any assay.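 Cell lines were cultured in 96-well plates, exposed to a single compound concentration, and assessed for percent growth 48 hours later.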 Activity calls are given as the source filed them. How the source made its calls: active means growth percent below 10; inactive means the rest.

Columns and labels:
Assay in all cases: NCI-60 one-dose screen, 48 h (100 = growth as untreated, 0 = no growth, -100 = all killed)
NCI-H23 lung = test system: NCI-H23 lung
NCI-H226 lung = test system: NCI-H226 lung
NCI-H322M lung = test system: NCI-H322M lung
HOP-62 NSCLC = test system: HOP-62 NSCLC
NCI-H460 lung = test system: NCI-H460 lung
HOP-92 NSCLC = test system: HOP-92 NSCLC
NCI-H522 lung = test system: NCI-H522 lung
A549/ATCC NSCLC = test system: A549/ATCC NSCLC
786-0 renal = test system: 786-0 renal
COLO 205 colon = test system: COLO 205 colon
DU-145 prostate = test system: DU-145 prostate
K-562 leukemia = test system: K-562 leukemia
MALME-3M melanoma = test system: MALME-3M melanoma
MDA-MB-231 breast = test system: MDA-MB-231 breast
RXF 393 renal = test system: RXF 393 renal
SF-268 CNS = test system: SF-268 CNS
SF-295 CNS = test system: SF-295 CNS
UACC-257 melanoma = test system: UACC-257 melanoma
M14 melanoma = test system: M14 melanoma
SF-539 CNS = test system: SF-539 CNS

Measured: growth

COc1cc(C(C)(C)C)cc(OC)c1C(O)(c1c(OC)cc(C(C)(C)C)cc1OC)c1c(OC)cc(C(C)(C)C)cc1OC
active: NCI-H23 lung; 10 µM -51.2% | NCI-H226 lung; 10 µM -65.7% | NCI-H322M lung; 10 µM -68.6% | HOP-62 NSCLC; 10 µM -95.3% | NCI-H460 lung; 10 µM -82.1% | HOP-92 NSCLC; 10 µM -66.2% | NCI-H522 lung; 10 µM -56.4% | A549/ATCC NSCLC; 10 µM -54.4% | 786-0 renal; 10 µM -96.6% | COLO 205 colon; 10 µM -89.2% | DU-145 prostate; 10 µM -100% | K-562 leukemia; 10 µM -89.4% | MALME-3M melanoma; 10 µM -80.8% | MDA-MB-231 breast; 10 µM -85.2% | RXF 393 renal; 10 µM -27.4% | SF-268 CNS; 10 µM -77% | SF-295 CNS; 10 µM -78.9% | UACC-257 melanoma; 10 µM -46.1% | M14 melanoma; 10 µM -94.6%

N#C/C(=C1C=C/C(=N\O)C(Cl)=C\1)c1ccccc1
active: SF-295 CNS; 10 µM -32.2% | SF-539 CNS; 10 µM 2.46%
inactive: NCI-H23 lung; 10 µM 82.8% | NCI-H226 lung; 10 µM 87.8% | NCI-H322M lung; 10 µM 55.3% | HOP-62 NSCLC; 10 µM 33.2% | NCI-H460 lung; 10 µM 14.3% | HOP-92 NSCLC; 10 µM 38.3% | A549/ATCC NSCLC; 10 µM 31.2% | 786-0 renal; 10 µM 43% | COLO 205 colon; 10 µM 38.3% | DU-145 prostate; 10 µM 40.2% | K-562 leukemia; 10 µM 20.9% | MALME-3M melanoma; 10 µM 58.7% | MDA-MB-231 breast; 10 µM 20.6% | RXF 393 renal; 10 µM 43.9% | SF-268 CNS; 10 µM 27% | M14 melanoma; 10 µM 46%

Nc1ccc2cc(Br)c3ccccc3c2c1
inactive: NCI-H23 lung; 10 µM 69.5% | NCI-H226 lung; 10 µM 59.4% | NCI-H322M lung; 10 µM 64.7% | HOP-62 NSCLC; 10 µM 80.9% | NCI-H460 lung; 10 µM 54.1% | HOP-92 NSCLC; 10 µM 75.3% | NCI-H522 lung; 10 µM 86.9% | A549/ATCC NSCLC; 10 µM 63% | 786-0 renal; 10 µM 54.8% | COLO 205 colon; 10 µM 115% | DU-145 prostate; 10 µM 61.8% | K-562 leukemia; 10 µM 31.7% | MALME-3M melanoma; 10 µM 97.8% | SF-268 CNS; 10 µM 68.9% | SF-295 CNS; 10 µM 21% | SF-539 CNS; 10 µM 47.9% | UACC-257 melanoma; 10 µM 90.1% | M14 melanoma; 10 µM 78.5%
active: RXF 393 renal; 10 µM 4.19%

O=c1[nH]cc(F)c(=O)[nH]1
active: A549/ATCC NSCLC; 10 µM -11.5% | SF-539 CNS; 10 µM -0.0094% and -4.58% | SF-539 CNS; 25 µM -19.6%
inactive: NCI-H23 lung; 10 µM 55% and 55.2% | NCI-H23 lung; 25 µM 39% | NCI-H23 lung; 50 µM 41.6% | NCI-H226 lung; 10 µM 85.2% and 94.1% | NCI-H226 lung; 25 µM 69.5% | NCI-H322M lung; 10 µM 62.5% and 58.5% | NCI-H322M lung; 25 µM 59.5% | NCI-H322M lung; 50 µM 48.6% | HOP-62 NSCLC; 10 µM 46.6% and 82.3% | HOP-62 NSCLC; 25 µM 47.8% | HOP-62 NSCLC; 50 µM 42.4% | NCI-H460 lung; 10 µM 16% and 20% | NCI-H460 lung; 25 µM 13% | NCI-H460 lung; 50 µM 13.9% | HOP-92 NSCLC; 10 µM 87.3% and 49.3% | HOP-92 NSCLC; 25 µM 50.6% | HOP-92 NSCLC; 50 µM 75.7% | NCI-H522 lung; 10 µM 62.1% and 62.2% | NCI-H522 lung; 25 µM 58% | A549/ATCC NSCLC; 25 µM 34.2% | A549/ATCC NSCLC; 50 µM 31.2% | 786-0 renal; 10 µM 64.2% and 62.2% | 786-0 renal; 25 µM 48.7% | 786-0 renal; 50 µM 59% | COLO 205 colon; 10 µM 51.4% and 39.4% | COLO 205 colon; 25 µM 40.2% | COLO 205 colon; 50 µM 33.5% | DU-145 prostate; 10 µM 57.4% and 65.3% | DU-145 prostate; 25 µM 35.5% | DU-145 prostate; 50 µM 20.5% | K-562 leukemia; 10 µM 64.6% and 69.4% | K-562 leukemia; 25 µM 42.3% | K-562 leukemia; 50 µM 41.5% | MALME-3M melanoma; 10 µM 53.1% and 69.9% | MALME-3M melanoma; 25 µM 58.2% | MALME-3M melanoma; 50 µM 53.7% | MDA-MB-231 breast; 10 µM 96.2% and 84.6% | MDA-MB-231 breast; 25 µM 78.1% | MDA-MB-231 breast; 50 µM 77.2% | RXF 393 renal; 10 µM 63.4% and 10.7% | RXF 393 renal; 25 µM 34.3% | RXF 393 renal; 50 µM 54.4% | SF-268 CNS; 10 µM 81.3% and 91.9% | SF-268 CNS; 25 µM 59% | SF-268 CNS; 50 µM 47.7% | SF-295 CNS; 10 µM 77% and 100% | SF-295 CNS; 25 µM 69.1% | SF-295 CNS; 50 µM 90.5% | SF-539 CNS; 50 µM 22.8% | UACC-257 melanoma; 10 µM 73.1% and 22.6% | UACC-257 melanoma; 25 µM 19.5% | UACC-257 melanoma; 50 µM 53.5% | M14 melanoma; 10 µM 64% and 28.9% | M14 melanoma; 50 µM 42.4%

BrC/C=C/C[P+](c1ccccc1)(c1ccccc1)c1ccccc1
inactive: NCI-H23 lung; 10 µM 84.2% | NCI-H226 lung; 10 µM 76.2% | NCI-H322M lung; 10 µM 96.5% | HOP-62 NSCLC; 10 µM 27.4% | NCI-H460 lung; 10 µM 57.4% | HOP-92 NSCLC; 10 µM 60.4% | NCI-H522 lung; 10 µM 40% | A549/ATCC NSCLC; 10 µM 44% | 786-0 renal; 10 µM 46.2% | COLO 205 colon; 10 µM 16.5% | DU-145 prostate; 10 µM 39.7% | K-562 leukemia; 10 µM 17.5% | MALME-3M melanoma; 10 µM 60.6% | MDA-MB-231 breast; 10 µM 77.4% | RXF 393 renal; 10 µM 81.8% | SF-268 CNS; 10 µM 58.7% | SF-295 CNS; 10 µM 38.2% | SF-539 CNS; 10 µM 10% | UACC-257 melanoma; 10 µM 47.9% | M14 melanoma; 10 µM 49.9%

S=c1[nH]nc(Cc2ccccc2)c(=S)[nH]1
inactive: NCI-H23 lung; 10 µM 92.5% | NCI-H226 lung; 10 µM 103% | NCI-H322M lung; 10 µM 97.7% | HOP-62 NSCLC; 10 µM 97.7% | NCI-H460 lung; 10 µM 104% | HOP-92 NSCLC; 10 µM 100% | NCI-H522 lung; 10 µM 88% | A549/ATCC NSCLC; 10 µM 94.7% | 786-0 renal; 10 µM 106% | COLO 205 colon; 10 µM 106% | DU-145 prostate; 10 µM 100% | K-562 leukemia; 10 µM 94.6% | MALME-3M melanoma; 10 µM 98.3% | MDA-MB-231 breast; 10 µM 113% | RXF 393 renal; 10 µM 103% | SF-268 CNS; 10 µM 90.3% | SF-295 CNS; 10 µM 99.8% | SF-539 CNS; 10 µM 102% | UACC-257 melanoma; 10 µM 102% | M14 melanoma; 10 µM 101%
